Experimental data reported in PubChem BioAssay.
Several values for one entry are separate records, joined by “and”; a condition that tells them apart may be missing. Identical values can stand only once. More than one record can exist for a structure, and the calls need not agree. Activity calls are given as the source filed them. Cut-off read from the data, not from the text of the source, unless noted: active = inhibition above about 80%; inactive = the rest.

How the values were obtained:
[1] = growth inhibition, single agent or in combination, cell-based, chromothripsis tumors, cisplatin or BGB combos (AID 1671449); conditions: LFS_MB_P medulloblastoma cells;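 note: cells exposed for 96 hours; 0% = vehicle DMSO and 100% = killing by high DMSO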
[2] = growth inhibition, single agent and combos, cell-based, chromothripsis tumors, cisplatin or BGB combos (AID 1671450); conditions: HDN33 neuroblastoma cells, stronger effect = higher value;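 note: cells exposed to compound for four days; 0% = vehicle DMSO and 100% = cell killing by high DMSO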
[3] = growth inhibition, single agents and combos, ICB984, cell-based, cisplatin or BGB combos, synergistic combos for chromothripsis tumors (AID 1671451; call rule not given here;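 note: cells exposed for 96 hours before readout; 0% = vehicle DMSO and 100% = killing by high DMSO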); conditions: ICB984 medulloblastoma cells, drug combinations, stronger effect = higher value
[4] = growth inhibition, single agents and combos, LFS_MB_1R, cell-based, cisplatin or BGB combos, synergistic combos for chromothripsis tumors (AID 1671452); conditions: LFS_MB_1R medulloblastoma cells, stronger effect = higher value;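 note: cells exposed for 96 hours before readout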
[5] = growth inhibition, single agents and combos, HTB85, cell-based, BGB or cisplatin IC20 combos, synergistic combos for chromothripsis tumors (AID 1671453); conditions: HTB85 osteosarcoma cells, drug combinations, stronger effect = higher value;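 note: cells exposed for 96 hours before readout; 0% = vehicle DMSO and 100% = high DMSO killing control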
[6] = growth inhibition, single agents and combos, CRL2098, cell-based, BGB or cisplatin IC20 combos, synergistic combos for chromothripsis tumors (AID 1671454); conditions: CRL2098 osteosarcoma cells, drug combinations, stronger effect = higher value;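 note: cells exposed for 96 h before readout; 0% = vehicle DMSO and 100% = killing by high DMSO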
[7] = growth inhibition, single agents and combos, HD-MB03, cell-based, BGB or cisplatin IC20 combos, synergistic combos for chromothripsis tumors (AID 1671455; in the data active = inhibition above about 83%;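 note: 0% = vehicle DMSO and 100% = high DMSO as cytotoxic control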); conditions: HD-MB03 medulloblastoma cells, stronger effect = higher value
[8] = growth inhibition, single agents and combos, UWB1.289, cell-based, BGB or cisplatin combos, synergistic combos for chromothripsis tumors (AID 1671456); conditions: UWB1.289 ovarian carcinoma cells, stronger effect = higher value;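 note: cells exposed to compound for four days; 0% = vehicle DMSO and 100% = killing by high DMSO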
[9] = growth inhibition, single agents and combos, LFS_MB_2R, cell-based, cisplatin combos, synergistic combos for chromothripsis tumors (AID 1671457); conditions: LFS_MB_2R medulloblastoma cells, stronger effect = higher value;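 note: cells exposed to compound for four days before readout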
[10] = growth inhibition, MDA-MB-436, cell-based, BGB or cisplatin combos, synergistic combos for chromothripsis tumors (AID 1671458; call rule not given here;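 note: cells exposed for 96 hours; 0% = vehicle DMSO and 100% = killing by high DMSO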); conditions: MDA-MB-436 breast carcinoma growth inhibition, drug combinations, stronger effect = higher value
[11] = UWB1.289_BRCA1 ovarian cancer growth, cell-based, BGB or cisplatin combinations (AID 1671459); conditions: UWB1.289 BRCA1 ovarian carcinoma, drug combinations, stronger effect = higher value
[12] = drug combination toxicity in non-malignant astrocytes – cell-based, BGB or cisplatin IC20 combos, cytotoxicity control for chromothriptic childhood tumor combination screen (AID 1671460); conditions: Human astrocytes, viability inhibition, drug combinations, at 0.5 µM, stronger effect = higher value;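 note: cells exposed to compounds for 96 hours before viability readout; 0% = vehicle and 100% = killing control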
[13] = BT084 cell growth, single and combined drugs, ICGC_MB145, cisplatin and BGB IC40 combos (AID 1671461); conditions: BT084 medulloblastoma cells, drug combinations, stronger effect = higher value;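 note: cells exposed to drugs for 96 hours; 0% = vehicle DMSO and 100% = high DMSO full killing control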
[14] = RCMB18 cell growth, single agent and combined, cisplatin and BGB IC40 combos (AID 1671462); conditions: RCMB18 medulloblastoma cells, stronger effect = higher value;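 note: cells exposed to compound for four days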
[15] = CRL1545 cell growth, single agent and combined, cisplatin and BGB IC20 combos (AID 1671464); conditions: CRL1545 osteosarcoma cells, stronger effect = higher value;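 note: cells exposed to compound for 96 hours before readout; 0% = vehicle DMSO and 100% = high DMSO killing control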
[16] = compounds altering circadian rhythm period length – cell-based, LOPAC library, luminescence reporter (AID 2774; call rule not given here;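 note: values are relative to mean of DMSO wells on each plate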); conditions: circadian reporter cells, at 7 µM, actives lie on both sides
[17] = galactose survival enhancers in mitochondrial complex I cybrids – cell-based, galactose medium, ATP luminescence, primary screen (AID 1645843;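 active = z-score of at least 1.8 in each of two replicates, scored against plate mean and spread of sample wells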;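 note: positive z means more ATP and so rescue of galactose-driven cybrid death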); conditions: complex I mutant cybrid cells, 72 h, stronger effect = higher value
[18] = at 0.5 µM, stronger effect = higher value
[19] = measured here: combination with BGB IC20, at 0.005 µM
[20] = measured here: combination with BGB IC40, at 0.005 µM
[21] = measured here: combination with BGB IC40, at 0.05 µM
[22] = measured here: combination with cisplatin, at 0.5 µM, stronger effect = higher value
[23] = measured here: combination with cisplatin, at 5 µM, stronger effect = higher value
[24] = measured here: with BGB IC20 combination, at 0.5 µM
[25] = measured here: with cisplatin IC20 combination, at 0.5 µM
[26] = measured here: 5 uM single agent, at 5 µM
[27] = measured here: combination with cisplatin, at 0.5 µM
[28] = measured here: combination with cisplatin, at 5 µM
[29] = measured here: with BGB IC20, at 0.5 µM
[30] = measured here: with BGB IC20, at 5 µM
[31] = measured here: with cisplatin IC20, at 0.5 µM
[32] = measured here: with cisplatin IC20, at 5 µM

COc1cc([C@@H]2c3cc4c(cc3[C@H](O)[C@H]3COC(=O)[C@H]23)OCO4)cc(OC)c1O
inhibition [1, 18]: -9.98% (inactive) and 8.43% (inactive) | inhibition [1, 19]: -2.59% and -6.87% | inhibition [1, 20]: 7.46% and -20.3% | inhibition [1, 21]: 35.2% and -17% | inhibition [1, 22]: -26% and 12.8% | inhibition [1, 23]: 48% and 29.7% | inhibition ([2]; BGB combo, at 5 µM): 64.5% and 57.8% | inhibition ([2]; at 0.5 µM): 76% (inactive) and 68.9% (inactive) | inhibition ([2]; cisplatin combo, at 5 µM): 60.1% and 62.6% | inhibition [2, 24]: 66.9% and 60.4% | inhibition [2, 25]: 69% and 58.6% | inhibition ([2]; single agent, at 5 µM): 77.6% and 81.6% | inhibition ([3]; BGB IC20 combo, at 0.005 µM): 12.7% and -7.66% | inhibition ([3]; BGB IC40 combo, at 0.005 µM): 1.81% and -7.75% | inhibition ([3]; BGB IC40 combo, at 0.05 µM): 4.84% and 20.6% | inhibition ([3]; at 0.5 µM): -16.8% (inactive) and -20% (inactive) | inhibition ([3]; cisplatin combo, at 0.05 µM): 1.07% and 20.6% | inhibition ([3]; cisplatin combo, at 0.5 µM): -39.6% and -30.5% | inhibition ([3]; cisplatin combo, at 5 µM): -37.8% and -5.3% | inhibition [3, 26]: 0.691% and -3.02% | inhibition ([4]; at 0.5 µM): 4.95% (inactive) and 4.02% (inactive) | inhibition [4, 21]: -9.68% and 4.85% | inhibition [4, 27]: -26.6% and 18% | inhibition [4, 28]: 44.6% and 52.8% | inhibition ([5]; at 0.5 µM): 70% (inactive) and 60.4% (inactive) | inhibition [5, 29]: 56.9% and 41.3% | inhibition [5, 30]: 58.2% and 51.8% | inhibition [5, 31]: 60.9% and 54% | inhibition [5, 32]: 70.5% and 80% | inhibition ([5]; single agent, at 5 µM): 87% and 84.5% | inhibition ([6]; at 0.5 µM): 57.9% (inactive) and 29.8% (inactive) | inhibition ([6]; measured here: combination with BGB at IC20, at 0.5 µM): 50.3% and 29.8% | inhibition ([6]; measured here: combination with cisplatin at IC20, at 0.5 µM): 57.2% and 5.54% | inhibition ([7]; at 0.5 µM): 71.7% (inactive) and 69.2% (inactive) | inhibition ([7]; measured here: combo with BGB at IC20, at 0.5 µM): 61.9% and 65.3% | inhibition ([7]; measured here: combo with cisplatin at IC20, at 0.5 µM): 71.7% and 65.8% | inhibition ([8]; at 0.5 µM): 44% (inactive) and 35.9% (inactive) | inhibition ([8]; measured here: inhibition with BGB combination, at 0.05 µM): -0.844% and 8.28% | inhibition ([8]; measured here: inhibition with cisplatin combination, at 0.05 µM): 0.424% and -0.759% | inhibition ([9]; at 0.5 µM): 13.5% (inactive) and -0.16% (inactive) | inhibition [9, 27]: 23.7% and 7.38% | inhibition [9, 28]: 37.2% and 35.6% | inhibition ([10]; at 0.5 µM): 56.1% (inactive) and 45.1% (inactive) | inhibition ([10]; measured here: BGB combination, at 0.5 µM): 36% and 23.1% | inhibition ([10]; measured here: BGB combination, at 5 µM): 45.8% and 43.9% | inhibition ([10]; measured here: cisplatin combination, at 0.5 µM): 63.1% and 44.6% | inhibition ([10]; measured here: cisplatin combination, at 5 µM): 70.8% and 69% | inhibition ([11]; BGB combination, concentration series, at 5 µM): 55.3% and 54.8% | inhibition ([11]; at 0.5 µM): 51.6% (inactive) and 46.7% (inactive) | inhibition ([11]; cisplatin combination, concentration series, at 5 µM): 64.1% and 63.1% | inhibition [12]: 69.7% (inactive) and 62.4% (inactive) | inhibition ([12]; measured here: combo with BGB IC20): 66.6% and 57.1% | inhibition ([12]; measured here: combo with cisplatin IC20): 62.5% and 52.4% | inhibition ([13]; at 0.5 µM): 23.1% (inactive) and 7.97% (inactive) | inhibition ([13]; cisplatin combination, at 0.5 µM): -0.605% and 4.61% | inhibition ([13]; cisplatin combination, at 5 µM): 43.4% and 22.5% | inhibition ([13]; measured here: BGB IC40 combination 0.05 uM, at 0.05 µM): 7.15% and -9.48% | inhibition ([13]; single agent, at 5 µM): 73.2% and 24.9% | inhibition ([14]; at 0.5 µM): 6.51% (inactive) and -0.09% (inactive) | inhibition ([14]; cisplatin combo, at 5 µM): 39.6% and 46.7% | inhibition ([14]; measured here: BGB IC40 combination, at 0.05 µM): -8.85% and -7.39% | inhibition [14, 27]: 22% and 15.3% | inhibition ([14]; single agent, at 5 µM): 43.2% and -3.33% | inhibition ([15]; at 0.5 µM): 56.5% (inactive) and 47% (inactive) | inhibition [15, 24]: 55% and 43.8% | inhibition [15, 25]: 57.3% and 48.6% | inhibition ([15]; single agent, at 0.05 µM): -5.66% and 32.2% | inhibition ([15]; single agent, at 5 µM): 83% and 76.2%

O=C(CCCN1CCC2(CC1)C(=O)N(CCc1ccc(N=C=S)cc1)CN2c1ccccc1)c1ccc(F)cc1
period change [16]: 0.03 h (inactive)

CCN1CCCC(N2CCN3CCCC3C2)C1 (configuration not stated)
z-score [17]: -0.225 (inactive)

COc1cc(C[C@@H](C)N)c(OC)cc1I
period change [16]: -0.225 h (inactive)

CN1CCC(N(C)CCC2CCOCC2)CC1
z-score [17]: 0.38 (inactive)

CCC1(O)C(=O)OCc2c1cc1n(c2=O)Cc2cc3ccccc3nc2-1 (configuration not stated)
inhibition [1, 18]: 88.2% (active) and 9.86% (inactive) | inhibition [1, 19]: -1.21% and 5.58% | inhibition [1, 20]: -28.3% and -33.2% | inhibition [1, 21]: -15.4% and -14.9% | inhibition [1, 22]: 109% and 46.9% | inhibition [1, 23]: 81.5% and 87.5% | inhibition ([2]; BGB combo, at 5 µM): 91.9% and 99.2% | inhibition ([2]; at 0.5 µM): 76.6% (inactive) and 90.4% (active) | inhibition ([2]; cisplatin combo, at 5 µM): 89.8% and 99.4% | inhibition [2, 24]: 83.3% and 91.4% | inhibition [2, 25]: 71% and 86.5% | inhibition ([2]; single agent, at 5 µM): 93% and 99% | inhibition ([3]; BGB IC20 combo, at 0.005 µM): -14.4% and -0.816% | inhibition ([3]; BGB IC40 combo, at 0.005 µM): 10.1% and 28.9% | inhibition ([3]; BGB IC40 combo, at 0.05 µM): 90.9% and 90.2% | inhibition ([3]; at 0.5 µM): 0.67% (inactive) and -18.7% (inactive) | inhibition ([3]; cisplatin combo, at 0.05 µM): 90.9% and 89.8% | inhibition ([3]; cisplatin combo, at 0.5 µM): 8.68% and -15.9% | inhibition ([3]; cisplatin combo, at 5 µM): -16.2% and -24.5% | inhibition [3, 26]: -7.75% and -12.5% | inhibition ([4]; at 0.5 µM): 18.3% (inactive) and 58.5% (inactive) | inhibition [4, 21]: -2.41% and -26.5% | inhibition [4, 27]: 67.3% and 77.9% | inhibition [4, 28]: 84.7% and 77.9% | inhibition ([5]; at 0.5 µM): 87% (active) and 98.3% (active) | inhibition [5, 29]: 83.6% and 98.1% | inhibition [5, 30]: 99.4% and 98.2% | inhibition [5, 31]: 89.5% and 97.8% | inhibition [5, 32]: 99.8% and 99.6% | inhibition ([5]; single agent, at 5 µM): 99.8%
